Shown is part of a subset that was picked to be rich in hits.
TDP1 cell CPT: growth inhibition of DT40 Tdp1-/-;hTDP1 cells with camptothecin (screen for TDP1 inhibitors); AID 686979; chicken DT40 Tdp1-/-;hTDP1 cells + 20 nM CPT, ATP luminescence, 48 h; Potency, µM (highest dose often 46.2 µM), without a hit: top-dose activity change, negative = growth inhibition, actives largely listed as inhibitors; 420,000 tested, 12% active; further: potency means the concentration at half of the fitted maximal effect; nearly all actives have a fitted effect of over 55% in size
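Cell growth measured by CellTiter-Glo luminescence after a minimum 48 h, 37 C compound exposure with 20 nM CPT in Tdp1-knockout DT40 cells stably expressing hTDP1, seeded 400/well; qHTS titration format.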
TDP1 cell noCPT: qHTS for Inhibitors of human tyrosyl-DNA phosphodiesterase 1 (TDP1): qHTS in cells in absence of CPT | DT40 Tdp1-/- hTDP1 cells, no CPT, ATP luminescence, 48 h | Potency, µM (titrated, usually from 46.2 µM), without a hit: top-dose activity change, negative = growth inhibition, hits mostly inhibitors | 420,000 tested, 15% active | AID 686978, 2013; further: potency means the concentration at half of the fitted maximal effect; nearly all actives have a fitted effect of over 55% in size
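Camptothecin absent (DMSO only). Human TDP1-complemented DT40 knockout cells, 400 cells/well, 37 °C for minimum 48 hr; ATP measured via CellTiter-Glo, 30 min dark incubation, luminescence.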
HT1080NT lethal: kills 2HG-producing HT-1080-NT fibrosarcoma cells; AID 686970; 360,000 tested, 1.6% active; Potency, µM (highest dose often 46.1 µM), without a hit: at the top dose activity, negative = less viability, hits mostly cytotoxic; HT-1080-NT fibrosarcoma viability, CellTiter-Glo ATP luminescence, 48 h;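 further: NT is the 2HG producing partner of a matched IDH1 knockdown line; potency means the concentration at half of the fitted maximal effect; 0% = DMSO-treated cells and -100% = media-only wells without cells; nearly all actives have a fitted effect of over 55% in size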
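750 cells/well, RPMI + 5% FBS; 2 h settle, compound pin-transfer, 48 h at 37 degrees C. CellTiter-Glo 10 min RT, luminescence. Normalized to DMSO and media-only wells.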
IL1B secr inh: blocks inflammasome-driven IL-1 beta release; THP-1 LPS/ATP IL-1B secretion, AlphaLISA, 16 h; hits give low values; activity change, % at 57.5 µM; 360,000 tested, 4.7% active; AID 743279; in the data active means activity change below about -50%; inconclusive means mostly about -30% to -49%
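THP-1 cells pretreated 1 hr with compounds (up to 57.5 uM final), then stimulated with LPS (250 ng/mL final) plus ATP (1.25 mM final); secreted IL-1B measured by AlphaLISA after 16 hr, decreased signal indicating inhibition.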
12-LOX inh: blocks human arachidonate 12S-lipoxygenase; purified 12hLO, xylenol orange hydroperoxide absorbance; P18054; 580,000 tested, 1.1% active; Potency, µM (doses to about 108 µM), inactives show at the top dose activity change, negative = inhibition, hits mostly inhibitors; further: potency means the concentration at half of the fitted maximal effect
Target sequence (P18054 whole entry, looked up): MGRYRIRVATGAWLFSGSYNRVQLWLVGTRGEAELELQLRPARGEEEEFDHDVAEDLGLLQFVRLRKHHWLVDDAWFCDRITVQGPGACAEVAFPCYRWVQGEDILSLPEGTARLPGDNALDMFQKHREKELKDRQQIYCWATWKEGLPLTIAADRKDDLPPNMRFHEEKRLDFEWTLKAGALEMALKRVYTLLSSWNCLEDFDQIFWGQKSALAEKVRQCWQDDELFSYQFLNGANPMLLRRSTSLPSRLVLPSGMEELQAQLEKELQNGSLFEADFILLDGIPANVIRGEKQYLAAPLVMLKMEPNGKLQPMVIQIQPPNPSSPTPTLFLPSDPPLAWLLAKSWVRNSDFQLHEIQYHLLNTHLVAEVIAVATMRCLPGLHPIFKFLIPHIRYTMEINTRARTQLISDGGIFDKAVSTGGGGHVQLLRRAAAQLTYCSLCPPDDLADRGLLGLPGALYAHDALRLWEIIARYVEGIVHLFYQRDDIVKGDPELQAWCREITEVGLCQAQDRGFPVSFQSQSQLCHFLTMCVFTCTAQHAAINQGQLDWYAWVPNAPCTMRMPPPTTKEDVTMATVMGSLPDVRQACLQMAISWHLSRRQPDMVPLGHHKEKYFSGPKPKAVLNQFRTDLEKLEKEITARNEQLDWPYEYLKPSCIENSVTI
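Purified human 12hLO at 150 nM in 25 mM Hepes, 0.01% Triton X-100, pH 7.0, preincubated 15 min at room temperature with compound. Reaction started with 40 uM arachidonic acid, 30 min at room temperature. Hydroperoxide measured by Fe-xylenol orange, 573/405 nm absorbance ratio.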
HT1080 IDH1KD tx: kills HT-1080 cells with IDH1 knockdown; HT-1080 IDH1 knockdown viability, ATP luminescence, 48 h; Potency, µM (titrated, usually from 46.1 µM), inactives show at the top dose activity, negative = toxicity, most hits filed as cytotoxic; 360,000 tested, 2% active; AID 686971;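 further: potency means the concentration at half of the fitted maximal effect; 0% = DMSO wells and -100% = cell-free medium wells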
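Cytotoxicity counter-line: IDH1KD HT-1080, 48 h, CellTiter-Glo. Curves classed by r2, magnitude and activity.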
Numbers without * were called inactive; i = inactive; ? = inconclusive; / = no result given; [ ] = remark or other dose. Unless noted, the call rests on the fitted dose curve; in most records, active means well fitted curve in the direction sought with a large enough effect; inconclusive means small, poorly fitted or top-dose-only effect, or another doubt; inactive means no such curve, though single readings can be large; an effect the other way counts as inactive or inconclusive. Unless noted, on the % scale 0 is the no-effect control and ±100 the full control effect.

SMILES	TDP1 cell CPT	TDP1 cell noCPT	HT1080NT lethal	IL1B secr inh	12-LOX inh	HT1080 IDH1KD tx
Cc1ccc(-c2nnc3ccc(SCC(=O)c4ccccc4)nn23)cc1	?	14.1µM*	/	/	/	/
Cc1ccc(-c2nc(-c3ccccn3)no2)cc1Cl	?	11.6µM*	?	17.4	7.1%	?
N#Cc1cccnc1NCCNC(=O)c1cnc2ccccc2n1	/	/	/	/	-5.7%	/
Cc1cc(OCC(=O)N(Cc2ccc(N(C)C)cc2)C2CCS(=O)(=O)C2)cc(C)c1Cl (stereo unspecified)	?	18.4µM*	/	/	4.8%	/
CS(=O)(=O)N(CC(=O)NCCc1ccccc1)c1cc(C(F)(F)F)ccc1Cl	-27.0%	-29.1%	/	/	-0.3%	/
COc1ccccc1C1C=C(c2ccc(C(C)C)cc2)Nc2nnnn21 (stereo unspecified)	?	?	/	/	-15.7%	/
CC(=O)Nc1cc(-c2ccc(CO)cc2)cn2c(-c3ccc(F)c(Cl)c3)cnc12	?	?	32.6µM*	-27.7	35.5µM*	?
CCOCCCNc1nc2ccccc2n2c(CC)nnc12	?	?	/	/	-0.8%	/
O=C(c1cccc(NS(=O)(=O)c2ccc(F)c(F)c2)c1)N1CCCCC1	-7.8%	5.4%	1.2%	5.9	10.1%	-0.1%
COc1ccc(-c2ccc3c(c2)S(=O)(=O)c2cccc(C(=O)NC4CC4)c2C3=O)cc1OC	?	-27.2%	5.9%	-2.4	-3.1%	-18.6%
Cc1cc(C)c2nc(N3CCC(C(=O)NCCCN4CCCCC4)CC3)sc2c1	?	?	23.1µM*	-25.4	1.9%	18.4µM*
CCc1nnc(NS(=O)(=O)c2ccc(NC(=S)NC(=O)c3ccc(F)cc3)cc2)s1	-1.2%	1.1%	7.0%	31.1	22.4µM*	12.7%
CC(=O)OC[C@H]1O[C@@H](n2ncc(=O)[nH]c2=O)[C@H](OC(C)=O)[C@@H]1OC(C)=O	?	10.6µM*	-7.9%	91.6	-6.5%[22.9 µM]	?
O=C(NCC(c1cccs1)N1CCCCCC1)c1cc(=O)c2cc(Cl)ccc2o1 (stereo unspecified)	/	/	/	/	23.9%	/
CC(=O)NC(c1ccc(C)cc1)c1cc(Cl)c2cccnc2c1O (stereo unspecified)	5.17µM*	4.11µM*	-27.0%	42.0	?	?
COc1cc(O)c(C(CCN2CCCC2)c2ccc(N(C)C)cc2)c(OC)c1 (stereo unspecified)	14.6µM*	20.6µM*	2.6%	-13.4	-0.3%	-14.7%
CNC(=O)N(c1ccccc1)c1ccccc1	5.6%	3.2%	3.4%	21.3	0.0%	11.0%
COc1ccc(CNC(=O)Cn2nc(C)c3sc(C(C)C)nc3c2=O)cc1	/	/	/	/	-4.7%	/
O=C(CN1CCCN(Cc2ccc(F)cc2)S1(=O)=O)Nc1ccc2c(c1)OCCO2	-2.8%	-15.9%	/	/	-19.2%	/
CC1(C)CC(NC(=O)CCCCC(=O)NC2CC(C)(C)NC(C)(C)C2)CC(C)(C)N1	/	/	/	/	-10.0%	/
COc1cccc(/C=N/NC(=O)c2ccc3nc[nH]c3c2)c1O	?	-29.7%	?	114.6	-4.5%	?
COc1cc(Br)cc(CN2CCN(C=O)CC2)c1O	25.9µM*	?	-10.9%	4.5	?	-16.2%
CCCCN(Cc1ccccc1)c1ccc(C(=O)O)cc1NS(=O)(=O)c1ccc(C(C)=O)cc1	/	/	/	/	5.62µM*	/
O=c1[nH][nH]c(-c2ccccc2O)c1C(C[N+](=O)[O-])c1ccc(Br)cc1 (stereo unspecified)	3.26µM*	2.59µM*	-5.5%	?	?	-11.1%
Cc1ccc(-n2ncc3c(N4CCCC(C)C4)ncnc32)c(C)c1 (stereo unspecified)	8.2µM*	7.31µM*	15.6%	-11.3	5.2%[57.4 µM]	6.3%
SMILES	TDP1 cell CPT	TDP1 cell noCPT	HT1080NT lethal	IL1B secr inh	12-LOX inh	HT1080 IDH1KD tx
COc1ccc(-c2ccc3c(c2)S(=O)(=O)c2cccc(C(=O)NCc4ccccc4Cl)c2C3=O)cc1OC	20.6µM*	14.6µM*	10.5%	10.7	?	8.0%
CCc1nc2ccc(C(=O)N(CC)CCN(C)C)cn2c1N(C)Cc1cccs1	-11.6%	-18.2%	-9.2%	-14.0	?	0.0%
CCOc1ccccc1C(=O)NCC(=O)N1CCN(c2ccccn2)CC1	/	/	/	/	6.2%	/
COc1ccc(-n2cc(-c3ccccc3)c3c(NC4CCCC4)ncnc32)cc1	23.1µM*	18.4µM*	/	/	-22.5%	/
COc1cc(OC)cc(-c2c(-c3ccc(F)cc3)c3cc(Br)ccc3n2C)c1	1.1%	0.0%	0.0%	0.0	-37.5%	16.5%
CCOc1ccc(N(CC(=O)NCCSCc2ccc(C)cc2)S(C)(=O)=O)cc1	2.5%	?	-5.8%	-1.9	0.0%	-1.9%
COc1ccc(/C(C#N)=C/c2c(-c3ccc(Cl)cc3)nc3c(C)cccn23)cc1	?	18.4µM*	18.2%	30.2	0.3%	13.9%
CCc1nc(-c2c3n(c(=O)n(Cc4cccc(C#N)c4)c2=O)CCCCC3)no1	/	/	/	/	29.7%	/
COc1cccc(-c2cnc3c(NC(C)=O)cc(-c4cccc(NS(C)(=O)=O)c4)cn23)c1	25.9µM*	23.1µM*	?	42.8	4.0%	?
Cc1sc(NC(=O)Cc2ccc3c(c2)OCO3)nc1-c1ccc2c(c1)CCN2C(=O)c1ccccc1F	18.4µM*	8.2µM*	-9.6%	?	-20.4%	?
COc1cccc(C(=O)N2CCC(N3C[C@H](O)C[C@H]3C(=O)NCc3ccccc3F)CC2)c1	/	/	/	/	13.4%	/
O=C(Nc1cccc(NC(=O)c2ccccc2F)c1)c1ccccc1	?	?	-8.2%	-53.6*	21.0%	-1.4%
C/C(=N\NC(=O)c1ccccc1F)c1cccc(NC(=O)c2ccccc2)c1	-24.2%	-18.4%	13.0%	-1.5	3.0%	5.1%
CCc1cc2ccc(C)cc2nc1SCC(=O)c1ccc(NC(C)=O)cc1	-22.1%	-22.1%	?	-61.1*	0.0%	-1.8%
CCOC(=O)c1oc2cc(OC(=O)C(C)C)ccc2c(=O)c1-c1nc2ccccc2s1	/	/	/	/	-7.0%	/
Cc1cnc(C(=O)N2CCC(c3noc(-c4ccccn4)n3)C2)cn1 (stereo unspecified)	/	/	/	/	37.3%	/
CCNC(=O)c1n[nH]c2c1CN(C(=O)c1cc(F)cc(F)c1)CC2	/	/	/	/	41.8%	/
C=CCNc1nc(C(=O)OCC(=O)c2ccc(Cl)cc2)cs1	14.3%	-12.5%	2.3%	7.5	?	-2.0%
CCC(C)c1ccc(NC(=S)NCc2ccccc2OC)cc1 (stereo unspecified)	?	23.1µM*	-26.7%	22.4	?	-19.5%
CCCc1cc(C(=O)N2CCCC(N3CCN(c4ccccc4F)CC3)C2)n(C)n1 (stereo unspecified)	?	?	4.0%	18.2	420.0%	-12.7%
CCn1nnc2cc(C(=O)Nc3nc(-c4ccc(NC(=O)C(C)(C)C)cc4)cs3)ccc21	/	/	/	/	28.1%	/
CC1=CC(=O)C=C(C)C1=NOC(=O)/C=C\c1ccccc1	16.4µM*	-6.3%	-12.5%	2.9	-11.6%	-17.4%

Screening data as filed in PubChem.
